Reference: PubChem BioAssay (Tox21)
Inconclusive results are not listed. Active and inactive are the calls of the source. Unless noted, calls follow the shape of the dose curve; as a rule, active = well fitted curve in the direction sought with a large enough effect in the repeat runs; inconclusive = weak or mixed curves; inactive = no such curve, though single readings can be large; an effect the other way counts as inactive or inconclusive.

Columns and labels:
[1] = A CellTox Green Cytotoxicity Assay to monitor cytotoxicity in HepG2 cells - 24 hour (AID 1224878); also: nearly all actives have a fitted effect of over 45% in size
Method in brief: (§1)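 HepG2 cells, 600/well, preincubated 5 h with CellTox Green dye, then exposed to Tox21 compounds in DMSO at 37 C for up to 40 h. Dead-cell DNA fluorescence read at the indicated time point.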

[2] = A CellTox Green Cytotoxicity Assay to monitor cytotoxicity in HepG2 cells - 40 hour (AID 1224879); also: nearly all actives have a fitted effect of over 40% in size
Method in brief: as §1

[3] = qHTS RealTime-Glo MT Cell Viability Assay in HEK293 cells - 0 hour (AID 1224880); also: top concentration of the series differs between compounds; nearly all actives have a fitted effect of over 45% in size
Method in brief: (§2)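 600 cells/well were plated with the nonlytic NanoLuc/prosubstrate reagent, pre-incubated 5 h, then given 23 nL of compound in DMSO. Incubation at 37 C for 40 h, with luminescence from viable-cell-reduced substrate read repeatedly from 0 h.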

[4] = A CellTox Green Cytotoxicity Assay to monitor cytotoxicity in HEK293 cells - 32 hour (AID 1224881); also: nearly all actives have a fitted effect of over 40% in size
Method in brief: (§3)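 HEK293 cells, 600/well, were preincubated 5 hours and then exposed to compounds at 37 C for up to 40 hours. A cell-impermeant cyanine dye staining dead-cell DNA was read by fluorescence at 0, 8, 16, 24, 32 and 40 h time points.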

[5] = A CellTox Green Cytotoxicity Assay to monitor cytotoxicity in HepG2 cells - 0 hour (AID 1224882); also: nearly all actives have a fitted effect of over 35% in size
Method in brief: as §1

[6] = A CellTox Green Cytotoxicity Assay to monitor cytotoxicity in HepG2 cells - 32 hour (AID 1224883); also: nearly all actives have a fitted effect of over 50% in size
Method in brief: as §1

[7] = A CellTox Green Cytotoxicity Assay to monitor cytotoxicity in HEK293 cells - 8 hour (AID 1224884); also: nearly all actives have a fitted effect of over 35% in size
Method in brief: as §3

[8] = qHTS RealTime-Glo MT Cell Viability Assay in HepG2 cells - 16 hour (AID 1224885); also: nearly all actives have a fitted effect of over 50% in size
Method in brief: (§4)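 Cell number in HepG2 cultures estimated from NanoLuc luminescence generated by metabolic reduction of a prosubstrate by living cells. The homogeneous, nonlytic format allowed repeated reads at 0, 8, 16, 24, 32 and 40 h of compound exposure.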

[9] = qHTS RealTime-Glo MT Cell Viability Assay in HEK293 cells - 24 hour (AID 1224886); also: top concentration of the series differs between compounds; nearly all actives have a fitted effect of over 50% in size
Method in brief: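 Homogeneous bioluminescent viability format in HEK293 cells (600 cells/well). Following 5 h at 37 C/5% CO2, 23 nL compound was pintooled; the signal was measured repeatedly during 40 h incubation.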

[10] = qHTS RealTime-Glo MT Cell Viability Assay in HEK293 cells - 8 hour (AID 1224887); also: top concentration of the series differs between compounds; nearly all actives have a fitted effect of over 50% in size
Method in brief: as §2

[11] = A CellTox Green Cytotoxicity Assay to monitor cytotoxicity in HEK293 cells - 16 hour (AID 1224888); also: nearly all actives have a fitted effect of over 35% in size
Method in brief: as §3

[12] = qHTS RealTime-Glo MT Cell Viability Assay in HepG2 cells - 0 hour (AID 1224889); also: nearly all actives have a fitted effect of over 50% in size
Method in brief: as §4

[13] = A CellTox Green Cytotoxicity Assay to monitor cytotoxicity in HepG2 cells - 8 hour (AID 1224890); also: nearly all actives have a fitted effect of over 45% in size
Method in brief: as §1

[14] = qHTS assay to identify small molecule antagonists of the estrogen receptor alpha (ER-alpha) signaling pathway using the BG1 cell line in the presence of 0.1 nM 17-beta-estradiol - cell viability counter screen (AID 1259241); also: nearly all actives have a fitted effect of over 40% in size
Method in brief: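 CellTiter-Fluor read (30 min, 37C) on ER-alpha/ERE-luc VM7Luc4E2 cells; 22 hr compound treatment; agonist 0.1 nM E2 final; same-well multiplex.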

[15] = qHTS assay to identify small molecule antagonists of the androgen receptor (AR) signaling pathway using the MDA cell line in the presence of 0.5 nM R1881 - cell viability counter screen (AID 1259242); also: nearly all actives have a fitted effect of over 45% in size
Method in brief: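 MDA-kb2 cells (MMTV-luciferase, AR/GR responsive) were treated with compounds plus 0.5 nM R1881 (final) for 16 hr at 37C, 0% CO2. Viability was then read in the same wells as live-cell protease fluorescence (CellTiter-Fluor, 30 min).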

[16] = target: Estrogen receptor (Homo sapiens) (UniProt P03372); experiment: qHTS assay to identify small molecule antagonists of the estrogen receptor alpha (ER-alpha) signaling pathway using the BG1 cell line in the presence of 0.1 nM 17-beta-estradiol (AID 1259244); also: nearly all actives have a fitted effect of over 50% in size
Method in brief: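 VM7Luc4E2 cells (endogenous full-length ER-alpha, 4×ERE-luciferase), kept 5 days in phenol red-free, charcoal-stripped FBS medium; 4,000 cells/well. Compounds added with 0.1 nM (final) 17beta-estradiol, 22 hr at 37C; luminescence read with ONE-Glo after 30 min.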

[17] = qHTS assay to identify small molecule phospholipidosis (PLD) inducers (AID 1259344; active = well fitted curve in the direction sought with a large enough effect; an effect the other way counts as inactive or inconclusive)
Method in brief: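 HepG2 cells grown on collagen I take up LipidTOX Red while exposed to compound for 24 h; after fixation they are imaged at 20x and pit metrics are extracted.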

[18] = qHTS assay to identify small molecule HDAC inhibitors (AID 1259364)
Method in brief: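 Wild-type HCT-116 cells, plated overnight at 37 C, exposed to compounds 2 hr at 37 C; luminogenic HDAC-Glo substrate then added 30 min at room temperature. Luminescence reports relative endogenous class I/II HDAC activity.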

[19] = qHTS assay to identify small molecule HDAC inhibitors - cell viability counter screen (AID 1259365)
Method in brief: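 To flag cytotoxic hits, 1,500 wild-type HCT-116 cells per well, plated the day before, receive test compounds for 2hr at 37 C before CellTiter-Glo reagent and a luminescence read.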

[20] = target: Androgen receptor (Homo sapiens) (UniProt P10275); experiment: qHTS assay to identify small molecule antagonists of the androgen receptor (AR) signaling pathway using the MDA cell line in the presence of 0.5 nM R1881 (AID 1259243); also: nearly all actives have a fitted effect of over 50% in size
Method in brief: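 MDA-kb2 cells (MMTV-luciferase, responsive to AR and GR) at 3,000/well, rested 5 h at 37C, 0% CO2, then given compounds plus 0.5 nM R1881 (final) for 16 hr. Luciferase read with ONE-Glo after 30 min at room temperature.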
% is scaled to controls: 0 for no effect and ±100 for the full control effect.

Androgen receptor (Homo sapiens), sequence (P10275 whole entry, looked up): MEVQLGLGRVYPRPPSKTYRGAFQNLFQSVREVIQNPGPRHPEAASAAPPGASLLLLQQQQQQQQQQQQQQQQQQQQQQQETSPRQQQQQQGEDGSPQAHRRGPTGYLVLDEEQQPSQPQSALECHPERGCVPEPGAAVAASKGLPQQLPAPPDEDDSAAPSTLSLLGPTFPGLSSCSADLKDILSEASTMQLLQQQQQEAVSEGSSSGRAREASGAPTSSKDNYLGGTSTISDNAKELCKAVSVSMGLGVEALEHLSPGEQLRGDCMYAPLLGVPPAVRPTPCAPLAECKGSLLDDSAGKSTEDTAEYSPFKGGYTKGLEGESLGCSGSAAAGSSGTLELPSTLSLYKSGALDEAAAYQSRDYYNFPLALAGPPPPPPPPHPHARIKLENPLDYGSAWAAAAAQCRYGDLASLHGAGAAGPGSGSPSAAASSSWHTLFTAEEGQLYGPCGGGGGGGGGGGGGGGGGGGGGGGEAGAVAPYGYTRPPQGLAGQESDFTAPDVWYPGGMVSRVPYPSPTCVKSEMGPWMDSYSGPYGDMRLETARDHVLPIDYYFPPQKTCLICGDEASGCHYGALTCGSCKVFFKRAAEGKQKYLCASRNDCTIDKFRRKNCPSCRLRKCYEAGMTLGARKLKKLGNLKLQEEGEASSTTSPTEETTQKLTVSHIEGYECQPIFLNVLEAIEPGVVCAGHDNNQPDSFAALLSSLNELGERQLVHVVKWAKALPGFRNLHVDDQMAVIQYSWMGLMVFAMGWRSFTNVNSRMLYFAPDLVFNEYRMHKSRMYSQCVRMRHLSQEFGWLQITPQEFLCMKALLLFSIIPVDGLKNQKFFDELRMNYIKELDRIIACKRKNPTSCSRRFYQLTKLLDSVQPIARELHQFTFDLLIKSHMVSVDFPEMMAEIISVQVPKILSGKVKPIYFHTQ
Estrogen receptor (Homo sapiens), sequence (P03372 whole entry, looked up): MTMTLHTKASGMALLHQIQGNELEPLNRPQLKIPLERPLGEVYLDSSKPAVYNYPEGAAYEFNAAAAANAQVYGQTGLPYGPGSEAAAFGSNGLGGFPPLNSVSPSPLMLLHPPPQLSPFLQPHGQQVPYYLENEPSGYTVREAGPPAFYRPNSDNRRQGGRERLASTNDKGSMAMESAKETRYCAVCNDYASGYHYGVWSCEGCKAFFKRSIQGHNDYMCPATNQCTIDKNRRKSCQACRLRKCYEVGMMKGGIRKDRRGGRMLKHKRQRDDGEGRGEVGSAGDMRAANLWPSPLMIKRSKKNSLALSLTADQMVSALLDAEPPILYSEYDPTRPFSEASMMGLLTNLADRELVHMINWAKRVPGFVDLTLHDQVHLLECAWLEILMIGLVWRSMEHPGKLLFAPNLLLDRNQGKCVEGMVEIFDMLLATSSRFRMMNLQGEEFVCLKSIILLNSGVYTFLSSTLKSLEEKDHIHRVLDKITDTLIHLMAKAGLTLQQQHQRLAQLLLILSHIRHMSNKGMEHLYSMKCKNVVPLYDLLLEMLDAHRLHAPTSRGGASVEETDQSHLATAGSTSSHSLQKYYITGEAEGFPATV

C[C@@H]1CC[C@@]2(OC1)O[C@H]1C[C@H]3[C@@H]4CC[C@H]5C[C@@H](O)CC[C@]5(C)[C@H]4CC(=O)[C@]3(C)[C@H]1[C@@H]2C
inactive: cytotoxicity [1] -7.96% [at 6.97 µM] | cytotoxicity increase [2] -2.78% [at 6.97 µM] | activity change, negative = cytotoxicity [3] 0.253% [at 6.97 µM] | cytotoxicity increase [4] -0.706% [at 6.97 µM] | cytotoxicity [5] 2.51% [at 6.97 µM] | cytotoxicity increase [6] -3.63% [at 6.97 µM] | cytotoxicity increase [7] -0.568% [at 6.97 µM] | activity change, negative = cytotoxic [8] 0.914% [at 6.97 µM] | activity change, negative = cytotoxicity [9] -0.905% [at 6.97 µM] | activity change, negative = cytotoxicity [10] 2.92% [at 6.97 µM] | activity change [11] -0.0716% [at 6.97 µM, stronger effect = higher value] | activity change, negative = cytotoxicity [12] 5.89% [at 6.97 µM] | cytotoxicity increase [13] -0.434% [at 6.97 µM] | activity change, negative = cytotoxicity [14] -0.428% [at 8.39 µM] | viability change, negative = cytotoxic [15] 4.91% [at 8.39 µM] | activity change, negative = inhibition [16] 0.329% [at 8.39 µM] | Potency [17] | activity change, negative = inhibition [18] 8.02% [at 8.39 µM] | activity change, negative = cytotoxicity [19] 4.19% [at 8.39 µM]

CN(C)CCc1c[nH]c2ccc(CS(=O)(=O)N3CCCC3)cc12
inactive: Potency [1] | Potency [2] | Potency [3] | Potency [4] | Potency [5] | Potency [6] | Potency [7] | outcome [8] | outcome [9] | outcome [10] | Potency [11] | Potency [12] | Potency [13] | outcome [14] | outcome [15] | outcome [16] | Potency [17] | Potency [18] | outcome [19]

O=P(O)(O)C(O)(Cc1cccnc1)P(=O)(O)O
inactive: Potency [1] | Potency [2] | Potency [3] | Potency [4] | Potency [5] | Potency [6] | Potency [7] | outcome [8] | outcome [9] | outcome [10] | Potency [11] | Potency [12] | Potency [13] | outcome [14] | outcome [15] | outcome [16] | Potency [17] | Potency [18] | outcome [19]

CCOC(=O)[C@H](CCc1ccccc1)N[C@H]1CS[C@H](c2cccs2)CN(CC(=O)O)C1=O
inactive: Potency [1] | Potency [2] | Potency [3] | Potency [4] | Potency [5] | Potency [6] | Potency [7] | outcome [8] | outcome [9] | outcome [10] | Potency [11] | Potency [12] | Potency [13] | outcome [14] | outcome [15] | Potency [20] | outcome [16] | Potency [17] | Potency [18] | outcome [19]

CC(O)C(CO)C(C)O (centres undefined)
inactive: Potency [1] | Potency [2] | Potency [3] | Potency [4] | Potency [5] | Potency [6] | Potency [7] | outcome [8] | outcome [9] | outcome [10] | Potency [11] | Potency [12] | Potency [13] | outcome [14] | outcome [15] | Potency [20] | outcome [16] | Potency [18] | outcome [19]

CCc1ncc(C)[nH]1
inactive: Potency [1] | Potency [2] | Potency [3] | Potency [4] | Potency [5] | Potency [6] | Potency [7] | outcome [8] | outcome [9] | outcome [10] | Potency [11] | Potency [12] | Potency [13] | outcome [14] | outcome [15] | Potency [20] | Potency [18] | outcome [19]
